Source: PubChem BioAssay
Values without a mark were called inactive. Active and inactive are the calls of the source. How the calls were made is not given here.

Target: L-lactate dehydrogenase (Plasmodium falciparum (isolate CDC / Honduras)) (UniProt Q27743)
Assay: PfLDH activity inhibition – cell lysate, 3D7 strain, counter-screen for P. falciparum growth inhibition project (AID 2304);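 further: 0% = vehicle and 100% = reference inhibitor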
Conditions: P. falciparum 3D7 crude extract, LDH APAD/NBT absorbance; at 2 µM; hits give high values

L-lactate dehydrogenase (Plasmodium falciparum (isolate CDC / Honduras)), sequence (Q27743 whole entry, looked up): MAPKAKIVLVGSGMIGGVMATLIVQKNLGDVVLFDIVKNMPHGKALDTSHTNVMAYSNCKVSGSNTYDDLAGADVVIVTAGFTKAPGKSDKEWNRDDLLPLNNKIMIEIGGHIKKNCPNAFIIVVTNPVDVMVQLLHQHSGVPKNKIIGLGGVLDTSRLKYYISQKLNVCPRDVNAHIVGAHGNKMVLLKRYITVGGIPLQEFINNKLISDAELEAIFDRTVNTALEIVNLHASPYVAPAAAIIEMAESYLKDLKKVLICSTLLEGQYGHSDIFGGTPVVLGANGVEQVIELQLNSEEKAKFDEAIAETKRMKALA

SMILES | inhibition [%]
Cc1nc(C(=O)N2CCCC[C@H]2CNC(=O)c2ccc(-c3ccc(N4CCCC4=O)cc3C)cc2)c(-c2ccc(F)cc2)s1 | 8
CCCNc1nc(NCc2c(C)cccc2C)nc(NC(C)(C)C)n1 | 2
COc1cc2c(cc1N1C[C@@H](C)N[C@@H](C)C1)N(C(=O)c1ccc(-c3ccc(-c4ncc[nH]4)cc3C)cc1)CC2 | -2
CCc1cccc2sc(N3CCN(C(=O)c4ccc([N+](=O)[O-])o4)CC3)nc12 | 0
O=S(=O)(Nc1cccc(CCN2CCC(N3CCCCC3)CC2)c1)c1ccccc1C(F)(F)F | 1
O=C(c1cccs1)N1CCN(c2ccc([N+](=O)[O-])c(NC3CC3)c2)CC1 | 2
Oc1cc(Nc2ccnc3cc(-c4ccc(CN5CCCCC5)o4)c(Cl)cc23)c(Cl)cc1F | -5
O=[N+]([O-])c1ccc(NC(=NCCOc2ccccc2)Nc2ccccc2Br)c(O)c1 | -9
COc1ccccc1N1CCN(CCCCNC(=O)c2ccc(NC(=O)c3ccc(C(F)(F)F)cc3)cc2)CC1 | 0
COc1cc2ncnc(NCCc3ccccc3Cl)c2cc1OC | 3
O=C(CCc1cnc[nH]1)Nc1cccc(-c2ccc(-c3nc4ccc(F)cc4[nH]3)cc2)c1 | -1
CNC(=O)NC1=NC(C)(C)N(OCCCOc2cc(Cl)c(Cl)cc2Cl)C(N)=N1 | -3
CC(Cc1ccc(OCCN2CCN(c3cccc(Cl)c3)CC2)cc1)NCC(O)c1cccc(C(F)(F)F)c1 (stereo not given) | -1
CCc1ccc(-c2nc3cc(NC(=O)c4cc([N+](=O)[O-])cc([N+](=O)[O-])c4)ccc3o2)cc1 | 2
O=C(/C=C/c1ccc([N+](=O)[O-])cc1)N1CCC(NS(=O)(=O)c2ccc(F)cc2)CC1 | -10
O=C(Nc1ccc(Cn2ncc(N3CCCNCC3)c(Cl)c2=O)cc1)Nc1cc(F)cc(C(F)(F)F)c1 | 4
O=C(Cc1cccs1)NC(CCCN1CCC(Oc2cccc(Cl)c2)CC1)c1ccc(Cl)c(Cl)c1 (stereo not given) | 3
NCC1CCCN1Cc1ccc(-c2ccc(-c3nc4ccc(C(F)(F)F)cc4[nH]3)s2)cc1 (stereo not given) | -3
Cc1ccccc1Nc1nc(Nc2ccccc2)c2ccccc2n1 | -8
O=C(C=NO)Nc1ccccc1[N+](=O)[O-] | -2

SMILES | inhibition [%]
FC(F)(F)c1ccc2c(NCCc3ccccc3)ccnc2c1 | 0
COc1ccc(-c2ccc(NC(=O)c3ccc(F)cc3)cc2)cc1CNC(C)C | 2
COc1ccccc1CCN(C)CCN1CCC(NC(=O)c2ccc(-c3ccc(C(F)(F)F)cc3)cc2)CC1 | -2
FC(F)(F)c1ccc2nc(-c3ccc(-c4cccc(CNCCc5ccncc5)c4)s3)[nH]c2c1 | -6
CC(C)(C)C/C=C\c1ccc(C(=O)NCC2CC2)cc1 | -2
CCOc1ccc(S(=O)(=O)N(C)c2ccc(OCC(=O)Nc3nccs3)cc2)cc1 | 3
CCOc1cc(C(=O)N[C@@H](Cc2ccccc2)[C@H](O)CNCc2cc(OC)cc(OC)c2)cc(N2CCCS2(=O)=O)c1 | 0
COc1ccc(CNc2nc(NCc3ccc(C(F)(F)F)cc3)c3cc(OC)c(OC)cc3n2)cc1OC | -3
Cc1c(CNCCCNc2nc3cscc3[nH]2)sc(C(F)F)c1Br | 1
Cc1ccc(Nc2nccc(NCC(O)c3cccc(C(F)(F)F)c3)n2)cc1 (stereo not given) | -6
Cc1ccccc1Nc1nc(NCCc2ccccc2)nc2ccccc12 | -1
CCOC(=O)c1c(C)n(-c2ccccc2)c2ccc(OC(=O)COc3ccc(Cl)cc3Cl)cc12 | 3
CCc1cc2c3c(N)nc(N)nc3ccc2n1C(C)CC (stereo not given) | 0
CCc1ccc(NC(=O)c2ccc(CN3CCCN(CCC(C)C)CC3)cc2)cc1 | -7
Oc1ccccc1CN1CCCC(COC(c2ccc(F)cc2)c2ccc(F)cc2)C1 (stereo not given) | 1
CC1CN(Cc2ccc(C#N)cc2)CCN1c1ccc(NC(=O)c2cccs2)cc1 (stereo not given) | 2
O=C(Nc1ccccc1)N(Cc1ccccc1-c1cccc(CNCc2ccc3c(c2)OCO3)c1)C1CCN(Cc2ccccc2)CC1 | 1
COc1cc(CC2c3cc(O)c(Cl)cc3CCN2C)c(OC)cc1C (stereo not given) | 0
COc1cc(NC(=O)/C=C/c2cc(F)cc(F)c2F)cc(OCCN2CCC(O)(c3ccccc3)CC2)c1 | 6
CC(Nc1nc(Nc2ccc(F)cc2)nc(SCC(N)=O)n1)c1ccccc1 (stereo not given) | -2

Test system: not listed separately
Assay: inhibition of 3D7 malaria parasite growth – strain 3D7 (AID 2306);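 further: 0% = DMSO wells and 100% = chloroquine plus artemisinin control wells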
Conditions: P. falciparum 3D7 erythrocytic growth, LDH absorbance, 72 h; at 2 µM; hits give high values

SMILES | growth inhibition
Cc1nc(C(=O)N2CCCC[C@H]2CNC(=O)c2ccc(-c3ccc(N4CCCC4=O)cc3C)cc2)c(-c2ccc(F)cc2)s1 | 98% (active)
CCCNc1nc(NCc2c(C)cccc2C)nc(NC(C)(C)C)n1 | 91% (active)
COc1cc2c(cc1N1C[C@@H](C)N[C@@H](C)C1)N(C(=O)c1ccc(-c3ccc(-c4ncc[nH]4)cc3C)cc1)CC2 | 98% (active)
CCc1cccc2sc(N3CCN(C(=O)c4ccc([N+](=O)[O-])o4)CC3)nc12 | 97% (active)
O=S(=O)(Nc1cccc(CCN2CCC(N3CCCCC3)CC2)c1)c1ccccc1C(F)(F)F | 82% (active)
O=C(c1cccs1)N1CCN(c2ccc([N+](=O)[O-])c(NC3CC3)c2)CC1 | 100% (active)
Oc1cc(Nc2ccnc3cc(-c4ccc(CN5CCCCC5)o4)c(Cl)cc23)c(Cl)cc1F | 102% (active)
O=[N+]([O-])c1ccc(NC(=NCCOc2ccccc2)Nc2ccccc2Br)c(O)c1 | 88% (active)
COc1ccccc1N1CCN(CCCCNC(=O)c2ccc(NC(=O)c3ccc(C(F)(F)F)cc3)cc2)CC1 | 100% (active)
COc1cc2ncnc(NCCc3ccccc3Cl)c2cc1OC | 88% (active)
O=C(CCc1cnc[nH]1)Nc1cccc(-c2ccc(-c3nc4ccc(F)cc4[nH]3)cc2)c1 | 101% (active)
CNC(=O)NC1=NC(C)(C)N(OCCCOc2cc(Cl)c(Cl)cc2Cl)C(N)=N1 | 97% (active)
CC(Cc1ccc(OCCN2CCN(c3cccc(Cl)c3)CC2)cc1)NCC(O)c1cccc(C(F)(F)F)c1 (stereo not given) | 99% (active)
CCc1ccc(-c2nc3cc(NC(=O)c4cc([N+](=O)[O-])cc([N+](=O)[O-])c4)ccc3o2)cc1 | 93% (active)
O=C(/C=C/c1ccc([N+](=O)[O-])cc1)N1CCC(NS(=O)(=O)c2ccc(F)cc2)CC1 | 96% (active)
O=C(Nc1ccc(Cn2ncc(N3CCCNCC3)c(Cl)c2=O)cc1)Nc1cc(F)cc(C(F)(F)F)c1 | 101% (active)
O=C(Cc1cccs1)NC(CCCN1CCC(Oc2cccc(Cl)c2)CC1)c1ccc(Cl)c(Cl)c1 (stereo not given) | 86% (active)
NCC1CCCN1Cc1ccc(-c2ccc(-c3nc4ccc(C(F)(F)F)cc4[nH]3)s2)cc1 (stereo not given) | 102% (active)
Cc1ccccc1Nc1nc(Nc2ccccc2)c2ccccc2n1 | 103% (active)
O=C(C=NO)Nc1ccccc1[N+](=O)[O-] | 99% (active)

SMILES | growth inhibition
FC(F)(F)c1ccc2c(NCCc3ccccc3)ccnc2c1 | 87% (active)
COc1ccc(-c2ccc(NC(=O)c3ccc(F)cc3)cc2)cc1CNC(C)C | 97% (active)
COc1ccccc1CCN(C)CCN1CCC(NC(=O)c2ccc(-c3ccc(C(F)(F)F)cc3)cc2)CC1 | 92% (active)
FC(F)(F)c1ccc2nc(-c3ccc(-c4cccc(CNCCc5ccncc5)c4)s3)[nH]c2c1 | 100% (active)
CC(C)(C)C/C=C\c1ccc(C(=O)NCC2CC2)cc1 | 94% (active)
CCOc1ccc(S(=O)(=O)N(C)c2ccc(OCC(=O)Nc3nccs3)cc2)cc1 | 95% (active)
CCOc1cc(C(=O)N[C@@H](Cc2ccccc2)[C@H](O)CNCc2cc(OC)cc(OC)c2)cc(N2CCCS2(=O)=O)c1 | 94% (active)
COc1ccc(CNc2nc(NCc3ccc(C(F)(F)F)cc3)c3cc(OC)c(OC)cc3n2)cc1OC | 103% (active)
Cc1c(CNCCCNc2nc3cscc3[nH]2)sc(C(F)F)c1Br | 99% (active)
Cc1ccc(Nc2nccc(NCC(O)c3cccc(C(F)(F)F)c3)n2)cc1 (stereo not given) | 99% (active)
Cc1ccccc1Nc1nc(NCCc2ccccc2)nc2ccccc12 | 82% (active)
CCOC(=O)c1c(C)n(-c2ccccc2)c2ccc(OC(=O)COc3ccc(Cl)cc3Cl)cc12 | 99% (active)
CCc1cc2c3c(N)nc(N)nc3ccc2n1C(C)CC (stereo not given) | 100% (active)
CCc1ccc(NC(=O)c2ccc(CN3CCCN(CCC(C)C)CC3)cc2)cc1 | 96% (active)
Oc1ccccc1CN1CCCC(COC(c2ccc(F)cc2)c2ccc(F)cc2)C1 (stereo not given) | 97% (active)
CC1CN(Cc2ccc(C#N)cc2)CCN1c1ccc(NC(=O)c2cccs2)cc1 (stereo not given) | 93% (active)
O=C(Nc1ccccc1)N(Cc1ccccc1-c1cccc(CNCc2ccc3c(c2)OCO3)c1)C1CCN(Cc2ccccc2)CC1 | 101% (active)
COc1cc(CC2c3cc(O)c(Cl)cc3CCN2C)c(OC)cc1C (stereo not given) | 99% (active)
COc1cc(NC(=O)/C=C/c2cc(F)cc(F)c2F)cc(OCCN2CCC(O)(c3ccccc3)CC2)c1 | 103% (active)
CC(Nc1nc(Nc2ccc(F)cc2)nc(SCC(N)=O)n1)c1ccccc1 (stereo not given) | 90% (active)
